# Screening data from PubChem.
# Hits are enriched below; roughly 3.5% of the tested compounds scored in any of these assays.
# TEAD-YAP block: TEAD-YAP interaction inhibition, primary screen, TEAD-YAP interaction inhibitor project, luminescence, HEK-TIYL cells; 640,000 compounds, 1.4% hits; inhibition, % at 9.12 µM; AID 1259422, 2018; TEAD-Gal4/YAP UAS-luciferase luminescence; in the data active = inhibition above about 32%;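 also: 0% = median of test compound wells and 100% = reference inhibitor wells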
# MITF primary: MITF inhibitors, primary screen, biochemical, AlphaScreen, human; AlphaScreen MITF homodimerization, bead proximity signal; inhibition, % at 2.6 µM; AID 1259374, 2018; 650,000 compounds, 0.91% hits; in the data active = inhibition above about 50%;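 also: 0% = vehicle wells with protein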
# FBW7 activator: FBW7 E3 ligase activators, primary screen, biochemical, AlphaScreen, human; AlphaScreen FBW7–phospho-cyclin E peptide binding, activator screen; 650,000 compounds, 0.13% hits; AID 1259310, 2017; normalized activity (activation), % at 26.1 µM; in the data active = normalized activity above about 1.9%;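 also: purified mutant Fbw7 with reduced substrate affinity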
# GPR151 activ: activators of human GPR151, primary screen, cell-based, PathHunter beta-arrestin, luminescence; 650,000 compounds, 1% hits; activation, % at 11.2 µM; PathHunter beta-arrestin GPR151 cells; G-protein coupled receptor 151 (Homo sapiens), Q8TDV0; in the data active = activation above about 4.9%;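 also: 0% = median of compound wells and 100% = cells with positive control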
# * hit, by the source's call.
SMILES,TEAD-YAP block,MITF primary,FBW7 activator,GPR151 activ
Cc1ccc(C2=NN=C(NC(=O)CSc3nnc(C)s3)SC2)cc1,55*,13,0,-1
OCCNc1nc(Nc2ccncn2)nc2c1ncn2-c1ccsc1,36*,-3,0,1
CC(C)c1ccc2oc(-c3ccc(NC(=O)COc4ccc5ccccc5c4)cc3)nc2c1,42*,2,0,0
Cc1ccc(N2C(=O)CSC2c2ccc(Cl)c(Cl)c2)cc1 (stereo unspecified),-11,9,0,-2
COc1cccc(-n2c(-c3ccc(F)cc3)n[nH]c2=S)c1,-16,-19,0,-1
Oc1ccc(CCNc2nc(Nc3nccc4ccccc34)nc3c2ncn3C2CCCCC2)cc1,22,16,0,-1
Cn1cc(-c2ccc3cnc(Nc4ccc(-n5cnc(-c6ccncc6)n5)cc4)nc3c2)cn1,45*,14,1,-1
CCn1c2ccccc2c2cc(N3C(=O)C4C5CCC(C5)C4C3=O)ccc21 (stereo unspecified),-4,9,0,1
